Some of the results follow. Inconclusive results are not listed. Calls of active or inactive are those of the source. Calls come from the whole dose curve; as a rule, active = well fitted curve in the direction sought with a large enough effect; inconclusive = small, poorly fitted or top-dose-only effect, or effect the other way, or another doubt; inactive = no such curve, though single readings can be large or run the other way.
Experiment: High Content Assay for Compounds that inhibit the Assembly of the Perinucleolar Compartment: PC3M Caspase 3/7 Activation
Conditions: PC3M-GFP caspase 3/7 activation, luminescence, 24 h; series mostly up to 46.1 µM
Description: High Content Assay for Compounds that inhibit the Assembly of the Perinucleolar Compartment NIH Chemical Genomics Center [NCGC] NIH Molecular Libraries Probe Centers Network [MLPCN] MLPCN Grant: MH082371-01A2 Assay Submitter (PI): Sui Huang, Northwestern University, Feinberg School of Medicine, Cell and Molecular Biology, Chicago, Illinois. The perinucleolar compartment (PNC) is a non-membrane-bound nuclear subdomain that is associated with but structurally distinct from the nucleolus. The PNC is a heritable trait, in which the number of PNCs per cell in daughter cells often mimics that of their mother cells. The PNC is heterogeneous in shape, is stable through interphase, disassembles during mitosis, and reassembles in early G1. The PNC is concentrated with newly synthesized RNA polymerase III (pol III) RNAs (MRP RNA, RNAse P H1 RNA, hY RNAs[hY1, 2, 5], Alu RNA, and SRP [7SL] RNA) and RNA binding proteins (nucleolin, PTB, CUG-BP, KSRP, Raver1, Raver2, and Rod). […] Extensive in vitro studies have shown that the PNC is unique to tumor cells and preferentially forms in tumor cells derived from solid tissues. Examination of cancer cell lines from various origins and malignant capacities has shown that PNC prevalence correlates with the malignancy of tumors and has the potential to be developed as a pan-cancer prognostic marker. […] Although the PNC is associated with a DNA locus and a handful of components have been identified, much remains to be investigated regarding the structure and function of the PNC and its mechanistic link to cancer. We have previously shown that PNC prevalence reduction is a valid strategy to identify compounds that can be used to study the structure and function of the PNC. It is necessary, however, to create a screening platform that is able to test a large number of compounds in an automated fashion. Here we report the development and robustness of an automated whole-cell phenotypic image-based screening assay that is capable of identifying such compounds. We conducted a followup assay to measure the effects of the lead candidates on Caspase 3/7 activation using a luminescent Caspase kit (Caspase 3/7 Glo). The highly metastatic PC3M-GFP reporter cell line was used in this study.
Caspase 3/7 Assay 1. Cells at a density of 75-90% confluency in T175 flasks were harvested using 7 ml TrypLE Express cell dissociation reagent. After dissociation (5 minutes room temperature incubation) 10 ml of complete media was added to the TrypLE/cell suspension. The liquid was transferred to a 50 ml Conical tube and cells were pelleted at 1000 RPM for 5 min. Supernatant was removed and cells were resuspended to a final density of 150-200 cells/ul in complete media. 2. Cells were plated in 5 ul volume (2000 cells/well) into 1536 well White solid bottom plates and allowed to recover and adhere at 37 C in a humidified 5% CO2 incubator for 4 hours. 3. After 4 hour incubation, compound libraries (23 nl of […] in columns 5-48) were transferred to the plates in duplicate using a 1536 well pintool. Camptothecin positive control (59 uM final) was added to column 2 and 1:3 dilutions of camptothecin was added to column 3. DMSO negative controls were present in columns 1 and 4. 4. After a 24 hour incubation in the 37 C incubator, all wells were treated with 3 ul of Caspase Glo 3/7 reagent using a multidrop combi dispenser (ThermoFisher). Bubbles that formed during dispensing were removed by spinning the plates for 1 minutre at 1500 RPM on a table top centrifuge. Plates were incubated at room temperature for 5 minutes. 5. Luminescencent signal was detected on a Viewlux CCD based imager (PerkinElmer) with a clear filter and a 30 second integration time. The The PC3M cell line stably expressing the PTB-GFP was provided by Sui Huang of Northwestern University. The media and cell culture reagents were purchased from Invitrogen (Carlsbad, CA). […]

outcome, inactive:
CCOC(=O)c1c(-c2cccc(C)c2)csc1NC(=O)c1c(-c2ccccc2)noc1C, N=c1c2c(-c3ccccc3)c(-c3ccccc3)n(Cc3ccccc3)c2ncn1CCCO, COC(=O)C1=C(C)N(c2ccc(Br)cc2)C(=O)/C1=C\c1ccco1, Cn1c2ccccc2c(=O)c2c(=O)n(Cc3ccco3)c(COc3ccccc3)nc21, CC1(c2cccc([N+](=O)[O-])c2)CC(C)(C)N(C(=O)c2ccccc2)c2ccccc21 (stereo unspecified), COC(=O)c1ccc(CSc2ccccc2C)o1
